# A selection: hits, their analogues and other compounds. The true share with any hit is near 8%.
# HCV inh = qHTS Assay for Inhibitors of Hepatitis C Virus (HCV); Huh7.5.1 HCVcc-Cre infection, luciferase reporter, 44 h; Potency, µM (highest dose often 41.8 µM), most hits filed as inhibitors; 3.4% of 340,000 active; AID 651820, 2012; active means well fitted inhibition curve with a large enough effect; inconclusive means small, poorly fitted or top-dose-only effect, or another doubt; inactive means no such curve, though single readings can be large or run the other way
#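 Cells (1,000/well) were plated 4 h before compound, then infected with HCVcc-Cre virus (~0.5 moi). After 44 h further culture, infection was read as luciferase luminescence following a 15 min substrate incubation at room temperature.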
# LASV entry inh = qHTS for Inhibitors of binding or entry into cells for Lassa Virus; Potency, µM (doses to about 37.9 µM), hits mostly inhibitors; 1.2% of 300,000 active; Lassa virus pseudotype entry inhibition, cell reporter; calls by dose curve; tested in HEK293 cells; further: nearly all actives have a fitted effect of over 50% in size
# FMDV antiviral = High Throughput Screening for Foot and Mouth Disease Virus Antivirals. FMDV antiviral cell-based qHTS. Potency, µM (series often up to 57.9 µM), most hits filed as inhibitors. 1.2% of 410,000 active. AID 1159524, 2015; calls by dose curve; tested in HEK293T cells; further: read-out not given here; nearly all actives have a fitted effect of over 45% in size
# Marburg entry inh = qHTS for inhibitors of binding or entry into cells for Marburg Virus; Marburg virus pseudotyped entry inhibition, cell reporter; Potency, µM (top dose mostly 37.8 µM), usual class: inhibitors; 1.8% of 300,000 active; calls by dose curve; tested in HEK293 cells
# HCMV antiviral = qHTS Assay for inhibitors of the human cytomegalovirus (HCMV) | AID 1259415, 2018 | activity change, negative = inhibition, % at 57.5 µM | 4.5% of 410,000 active | HFF cells, HCMV-luciferase reporter, 72 h; active compounds read low; in the data active means activity change below about -60%; inconclusive means no clear call, values can overlap the other calls; inactive means above about -39%
#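 Two compound doses tested in HFFs infected with HCMV-luciferase, MOI 1 PFU/cell, 72 h at 37C. Lysate luminescence read with OneGlo; data normalized against buffer-only and 10uM Salinomycin inhibitor controls.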
# SARS PLpro yeast = qHTS of Yeast-based Assay for SARS-CoV PLP; S. cerevisiae expressing SARS-CoV PLpro, growth rescue; Potency, µM (titrated, usually from 32.9 µM), actives largely listed as activators; 0.19% of 330,000 active; calls by dose curve; further: nearly all actives have a fitted effect of over 55% in size
# Hits are given with their value; - = inactive; ? = inconclusive; . = no result given; [ ] = remark or other dose.
SMILES,HCV inh,LASV entry inh,FMDV antiviral,Marburg entry inh,HCMV antiviral,SARS PLpro yeast
Cc1ccc(-c2nnc(NC3CCCCC3)c3ccccc23)cc1S(=O)(=O)N1CCN(C)CC1,-,?,.,?,-74,?
Cc1cccc(NC(=O)CSc2nc(C)c(CC(=O)c3ccc(Br)cc3)c(C)c2C#N)c1C,-,-,-,?,-79.1,-
O=C(c1cnc(N2CCN(c3ccccn3)CC2)c2ccccc12)N1CCN(c2cccc(Cl)c2)CC1,5µM,?,8.9µM,?,-94,-
Cc1cccc(C(=O)N2CCC(=O)N(C(COCc3cccc(Cl)c3)Cc3ccccc3)CC2)c1 (stereo unspecified),-[8.37 µM],8.2µM,-,-,-,-
Cc1cccc(N2CCN(C(=O)Cn3c(C)c4cnn(-c5ccccc5)c(=O)c4c3C)CC2)c1C,.,?,28.2µM,-,-81.3,.
CN(C)S(=O)(=O)c1cccc(C(=O)NCCc2ccccc2)c1,-,?,?,?,-,-
COc1ccccc1C(=O)NCCC(=O)Nc1ccc(S(=O)(=O)N2C(C)CCCC2C)cc1 (stereo unspecified),10µM,.,-,.,-,-
O=C(COc1ccc(Cl)cc1)NCc1nnc(SCC(=O)N2CCCC2)o1,-,.,-,.,-,-
CCN(CC)c1ccc(/C=C(/C#N)c2nc3ccc(C)cc3[nH]2)c(OC(C)C)c1,2.82µM,?,-,?,?,-
CCOc1ccc(N(CC(=O)Nc2cccc(F)c2)S(=O)(=O)c2c(C)noc2C)cc1,-,.,-,.,-,-
Cc1nn(-c2ccccc2)c(C)c1NC(=O)COc1ccc([N+](=O)[O-])cc1,-,-,?,?,-,-
Cc1ccc(OCC(O)Cn2c3ccccc3c3ccccc32)cc1 (stereo unspecified),?,?,.,-,-,-
Cc1ccc(S(=O)(=O)NCC2CCC(C(=O)NCCCN3CCCC3=O)CC2)cc1 (stereo unspecified),-,-,-,-,-62,-
COc1cc(OC)c(N(C)S(=O)(=O)c2cccc(C(=O)NCc3cccs3)c2)cc1Cl,.,.,-,.,-,.
C=CCNCC(=O)N1N=C(c2ccc3ccccc3c2)CC1c1ccc(OC)cc1 (stereo unspecified),?,-,-,8.91µM,-,-
CCOc1cc2c(cc1OCC)C(c1ccccc1)N(c1ccccc1)C(=O)C2 (stereo unspecified),?,-,-,?,-,-
Cc1cc(-c2ccnc(-n3ncc(C(=O)NCC4CCCO4)c3C3CC3)n2)c(C)s1 (stereo unspecified),.,.,-,.,.,.
CCC1(C2CCN(Cc3cc4ccccc4o3)CC2)NC(=O)N(CC2COc3ccccc3O2)C1=O (stereo unspecified),.,.,-,.,.,.
COc1ccccc1CNC(=O)c1cnn(-c2nccc(-c3cccs3)n2)c1C,.,.,-,.,.,.
COc1c2c(cc3c1C(c1c(O)c4ccccc4oc1=O)N(C)CC3)OCO2 (stereo unspecified),.,.,-,.,.,.
CCN(CC)CCN(Cc1cc2ccc(C)cc2[nH]c1=O)C(=O)Nc1ccc(Cl)cc1,?,-,-,?,-,-
C=CCN(c1ccccc1OC)S(=O)(=O)c1cccc(C(=O)NCc2cccs2)c1,4.5µM,?,-,?,-63,-
c1ccc(CCc2nc(-c3ccccc3)no2)cc1,-,?,-,-,-,-
COC(=O)c1ccc(CN2C(=O)NC3(CCC(C)CC3)C2=O)cc1 (stereo unspecified),-,-,-,?,-,-
CCOc1cc(NS(=O)(=O)c2ccccc2)c(OCC)cc1NC(=O)c1ccco1,-,-,-,-,-101,-
SMILES,HCV inh,LASV entry inh,FMDV antiviral,Marburg entry inh,HCMV antiviral,SARS PLpro yeast
O=C(NNC(=O)c1csc(-c2cccs2)n1)c1ccc(Cl)cc1,.,.,-,.,-103.2,.
O=C(CCCc1nc(-c2ccc(Cl)cc2)no1)NC1CCCC1,?,?,?,?,-84,-
CN(c1ccccc1)S(=O)(=O)c1ccc(Cl)nc1,-,-,-,-,-,-
CCOC(=O)N1CCc2c(sc(NC(C)=O)c2C(N)=O)C1,-,.,-,.,-,.
O=C(NCCc1ccncc1)Nc1ccccc1Cl,-,-,.,-,-,-
Cc1cc(C)c(C(=O)/C=C/c2cccs2)c(=O)[nH]1,-,.,-,.,-63.6,-
Cc1ccc(Cn2cnc3c(cnn3C(C)(C)C)c2=O)cc1,11µM,.,25µM,.,?,-
COc1ccccc1CNC(=O)CN1C(=O)c2cccnc2Oc2ccccc21,.,-,-,-,-,.
C(=N\Nc1ncnc2sc3c(c12)CCC3)/c1cccs1,.,.,.,-,-102,-
COc1ccc(/C=N/NC(=O)c2cccc([N+](=O)[O-])c2)cc1OC(=O)c1ccccc1,11.2µM,?,-,?,-,-
CC(C)(C)c1ccc(OCC(=O)NCC2(N3CCOCC3)CCCCC2)cc1,.,?,?,?,-73,.
